Gli-Sufu antag = antagonists of Gli-Sufu signaling; Sufu-KO-LIGHT fibroblasts, Gli luciferase reporter luminescence; inhibition, % at 5 µM; 340,000 tested, 0.74% active; AID 588413;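 active = inhibition above about 55%, limit read from the data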
Shn3 inh set2 = reduces Shn3 3'UTR luciferase signal in osteoblasts | Clone20 osteoblast Shn3 3'UTR firefly luciferase, 24 h | inhibition, % at 12.5 µM | 360,000 tested, 0.52% active | AID 588674;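 active = mean inhibition of at least 75% with every replicate also reaching 75%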
697 NFkB inh = lowers PMA/ionomycin-induced NF-kB signal in 697 B cells | 697 B-cell NF-kB luciferase reporter, 16 h | inhibition, % at 4 µM | 330,000 tested, 0.33% active | AID 435022; in the data active = inhibition above about 35%
Jurkat NFkB inh = inhibitors of the PMA/ionomycin-induced NF-kB reporter in Jurkat cells | PMA/ionomycin-induced NF-kB luciferase reporter, luminescence | inhibition, % at 4 µM | 330,000 tested, 0.53% active | AID 435003; in the data active = inhibition above about 50%
aSyn UTR inh = 5' untranslated region of α-synuclein, MLPCN primary screen | inhibition, % (tested at 7.5 µM) | AID 1813 | 300,000 tested, 0.82% active | alpha-synuclein 5'UTR reporter, inhibitor activity; in the data active = inhibition above about 60%;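 note: H4 neuroglioblastoma cells stably carrying SNCA 5'UTR luciferase fusion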
H9c2 TAG inh = inhibitors of triacylglycerol accumulation | H9c2 cells, Nile Red lipid (TAG) fluorescence; cells loaded with 200 µM oleic acid | inhibition, % at 12.5 µM | 230,000 tested, 0.66% active | AID 651582;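 active = pattern-corrected inhibition of lipid staining of at least 50% with the nuclear-stain viability signal not falling by more than 50%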
697 NFkB conf = inhibitors of the PMA/ionomycin-induced NF-kB reporter in 697 B cells, retest | shares compounds with 697 NFkB inh | 697 B-cell NF-kB luciferase, 16 h | inhibition, % at 4 µM | 2,000 tested, 35% active | AID 449746; in the data active = inhibition mostly above about 28%, no sharp cut-off; inactive = mostly below about 22%
Each line names hits and unclear results; the compound was inactive in the other large screens (follow-up assays come after a bar, where shown). Compounds with a hit are over-represented: about 2.3% of the library has one in this group of screens.

O=C(c1ccccc1)c1ccc2ccccc2c1	none (no result: 697 NFkB inh, Jurkat NFkB inh, aSyn UTR inh)
Cc1nc2c(-c3ccccc3)c(C)[nH]n2c(=O)c1Cc1ccccc1	none (no result: H9c2 TAG inh)
CC(C)OCCCNC(=O)c1c(N)n(/N=C/c2ccccn2)c2nc3ccccc3nc12	697 NFkB inh 44 | 697 NFkB conf 37
CC1=C(C(=O)OC2CCCCCC2)C(c2ccc(C)o2)C2=C(CCCC2=O)N1 (stereo not drawn)	none (no result: H9c2 TAG inh)
Cc1ccc(-n2ncc3c(SCc4ccccn4)ncnc32)c(C)c1	none | 697 NFkB conf inactive
O=C1/C(=C/Nc2ccc3c(c2)OCO3)CCc2ccccc21	aSyn UTR inh 96 | 697 NFkB conf inactive
CC(=C\c1ccccc1)/C=C1/SC(=O)N(CCCC(=O)Nc2ccc(C(=O)O)cc2)C1=O	697 NFkB inh 75 | 697 NFkB conf 70
Cc1ccc(CN2C3=NCCN3c3ccccc32)cc1	none
Cc1cc(C(=O)N/N=C/c2sc(N3CCOCC3)nc2-c2ccccc2)c(C)o1	697 NFkB inh 40 | 697 NFkB conf inactive
CCN1C(=O)c2cccc3c(NC(=O)c4cccc(N5C(=O)CCC5=O)c4)ccc1c23	697 NFkB inh 36 (no result: H9c2 TAG inh) | 697 NFkB conf 40
COc1ccc(CCNC(=O)Cn2c(=O)n(-c3cc(F)ccc3F)c(=O)c3sccc32)cc1OC	697 NFkB inh 43.2 | 697 NFkB conf inactive
CC1CC(C)(C)Nc2ccc(OC(=O)c3ccco3)cc21 (stereo not drawn)	697 NFkB inh 53, aSyn UTR inh 70 (no result: H9c2 TAG inh) | 697 NFkB conf 63
COc1ccc(NC(=O)c2cc(-c3ccccn3)nc3ccccc23)cc1S(=O)(=O)N(C)C	697 NFkB inh 39 (no result: aSyn UTR inh) | 697 NFkB conf 46
COc1cc(C(=O)Nc2ccc(C(=O)c3cccs3)cc2)cc(OC)c1OC	697 NFkB inh 37 | 697 NFkB conf inactive
CC(=O)c1c(N2CCN(c3cccc(Cl)c3)CC2)nc(=S)n(-c2ccccc2)c1C	none (no result: H9c2 TAG inh)
CCC1(c2ccc(Cl)cc2)NC(=O)N(CC(=O)NC2CCCC(C)C2C)C1=O (stereo not drawn)	697 NFkB inh 39 (no result: aSyn UTR inh) | 697 NFkB conf inactive
C/C(=N\NC(=O)c1c(Cl)cnn1C)c1cccc(NC(=O)COc2ccccc2)c1	none
COc1cccc(Cn2nnc(C(=O)Nc3cc(Cl)ccc3OC)c2N)c1	697 NFkB inh 41.4 | 697 NFkB conf 38.1
CCCCCOC(=O)C1=C(C)NC(=O)NC1c1ccc(N(C)C)cc1 (stereo not drawn)	none (no result: H9c2 TAG inh)
Cc1ccc2cccc(OC(=O)c3ccc4c(c3)OCCO4)c2n1	none
Cc1ccc2ccc(C3C(=O)c4ccccc4C3=O)nc2c1	none (no result: H9c2 TAG inh) | 697 NFkB conf inactive
Cc1ccc(NC(=S)c2nc3ccccc3s2)cc1	none | 697 NFkB conf inactive
CC(=O)Nc1ccc2nc(SCC(=O)O)sc2c1	697 NFkB inh 36 (no result: H9c2 TAG inh) | 697 NFkB conf inactive
O=C(/C=C/c1ccccc1)Nc1ccc2c(c1)OCCO2	none (no result: H9c2 TAG inh) | 697 NFkB conf inactive
CC(CC#CCN1CCOCC1)OCCC#N (stereo not drawn)	none (no result: H9c2 TAG inh)
COc1ccc(CNc2ncnc3sccc23)cc1OC	none (no result: H9c2 TAG inh)
Cc1ccc(NC(=O)[C@H](Cc2ccccc2)NC(=O)[C@@H]2Cc3ccccc3CN2)c(C)c1	none (no result: H9c2 TAG inh)
CCC1CCCCN1CCCNC(=O)c1ccc2c(c1)c(C)c(C)n2CC (stereo not drawn)	none (no result: H9c2 TAG inh)
Cc1ccc(-c2noc(-c3cccs3)n2)cc1	none (no result: H9c2 TAG inh) | 697 NFkB conf inactive
COCC(=O)N1CCN(c2cccc(C(F)(F)F)c2)CC1	none
O=C(NNc1nc2ccccc2s1)C1CC1	none (no result: H9c2 TAG inh)
N#CC1=C(N)N2C(=C(C#N)C1c1ccccc1)Sc1ccccc12 (stereo not drawn)	none (no result: Gli-Sufu antag, Shn3 inh set2, H9c2 TAG inh)
CCOC(=O)C1CCN(c2ncnc3c2cnn3-c2ccc(Cl)cc2)CC1	697 NFkB inh 60.9, aSyn UTR inh 64.7 (no result: H9c2 TAG inh) | 697 NFkB conf 66.8
O=C(Cc1ccccc1)Nc1nc2ccccc2[nH]1	none (no result: H9c2 TAG inh)
NC(=S)c1cc2ccc(O)cc2oc1=O	none (no result: 697 NFkB inh, Jurkat NFkB inh)
COc1ccc(Br)cc1CSC(=N)N	none
c1csc(-c2nc(-c3ccc(-c4ccon4)s3)no2)c1	none | 697 NFkB conf inactive
CCCc1ccc(-c2ccc(-c3noc(-c4ccncc4)n3)cc2)nc1	none (no result: H9c2 TAG inh)
